Results on two molecules are retold here after ChEMBL document CHEMBL1961873, “Compounds: GSK PKIS; Assays: Nanosyn kinase panel” (2012).

Assay [1] addresses Protein kinase C gamma type (Homo sapiens) (UniProt P05129). To be noted: at 1 µM.
Assay [2] has as its target T1, Protein kinase C iota type (Homo sapiens) (UniProt P41743).
T1 sequence (whole entry): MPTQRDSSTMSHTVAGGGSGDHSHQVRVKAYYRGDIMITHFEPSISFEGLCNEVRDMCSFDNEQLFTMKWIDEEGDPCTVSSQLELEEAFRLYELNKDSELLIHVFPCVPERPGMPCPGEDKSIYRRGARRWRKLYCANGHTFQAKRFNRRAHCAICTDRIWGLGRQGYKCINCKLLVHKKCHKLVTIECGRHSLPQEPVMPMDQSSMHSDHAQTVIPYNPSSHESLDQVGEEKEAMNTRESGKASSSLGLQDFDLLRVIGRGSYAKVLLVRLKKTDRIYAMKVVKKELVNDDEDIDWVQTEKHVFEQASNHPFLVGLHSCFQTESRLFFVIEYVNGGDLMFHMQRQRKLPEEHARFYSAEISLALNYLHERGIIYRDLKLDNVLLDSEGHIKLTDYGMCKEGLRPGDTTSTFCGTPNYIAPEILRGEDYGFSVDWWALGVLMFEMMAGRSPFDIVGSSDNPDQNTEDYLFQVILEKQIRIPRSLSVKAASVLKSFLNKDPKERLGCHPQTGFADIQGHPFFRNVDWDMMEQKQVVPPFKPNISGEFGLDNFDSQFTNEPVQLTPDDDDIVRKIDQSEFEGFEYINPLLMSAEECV
Particulars: at 0.1 µM.

The target in assay [3] is T1, Protein kinase C iota type (Homo sapiens). Particulars: at 1 µM.
The target in assay [4] is Protein kinase C theta type (Homo sapiens) (UniProt Q04759). Particulars: at 0.1 µM.
Protein kinase C theta type (Homo sapiens), sequence (Q04759 whole entry, looked up): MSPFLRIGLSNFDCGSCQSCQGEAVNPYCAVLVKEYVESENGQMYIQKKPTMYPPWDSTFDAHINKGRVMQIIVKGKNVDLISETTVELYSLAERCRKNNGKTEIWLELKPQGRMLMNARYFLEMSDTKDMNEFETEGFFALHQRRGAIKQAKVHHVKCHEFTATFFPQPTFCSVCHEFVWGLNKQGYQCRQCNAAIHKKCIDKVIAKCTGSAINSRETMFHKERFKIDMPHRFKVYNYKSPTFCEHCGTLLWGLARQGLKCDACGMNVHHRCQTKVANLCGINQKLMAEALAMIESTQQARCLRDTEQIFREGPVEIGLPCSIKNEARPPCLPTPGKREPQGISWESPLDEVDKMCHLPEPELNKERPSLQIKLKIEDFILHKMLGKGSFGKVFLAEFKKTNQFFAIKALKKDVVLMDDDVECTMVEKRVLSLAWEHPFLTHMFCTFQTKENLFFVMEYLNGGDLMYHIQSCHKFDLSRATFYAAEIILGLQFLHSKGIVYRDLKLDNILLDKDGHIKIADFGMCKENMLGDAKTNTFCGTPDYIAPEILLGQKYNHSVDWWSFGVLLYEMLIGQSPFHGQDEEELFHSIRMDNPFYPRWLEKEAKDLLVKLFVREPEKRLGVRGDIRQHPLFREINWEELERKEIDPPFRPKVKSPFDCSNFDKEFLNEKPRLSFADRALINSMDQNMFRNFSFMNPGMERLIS
For assay [5] the target is unchanged. To be noted: at 1 µM.
For assay [6], the target named is Protein kinase C beta type (Homo sapiens) (UniProt P05771). Particulars: at 0.1 µM.
Protein kinase C beta type (Homo sapiens), sequence (P05771 2-671 limits assumed): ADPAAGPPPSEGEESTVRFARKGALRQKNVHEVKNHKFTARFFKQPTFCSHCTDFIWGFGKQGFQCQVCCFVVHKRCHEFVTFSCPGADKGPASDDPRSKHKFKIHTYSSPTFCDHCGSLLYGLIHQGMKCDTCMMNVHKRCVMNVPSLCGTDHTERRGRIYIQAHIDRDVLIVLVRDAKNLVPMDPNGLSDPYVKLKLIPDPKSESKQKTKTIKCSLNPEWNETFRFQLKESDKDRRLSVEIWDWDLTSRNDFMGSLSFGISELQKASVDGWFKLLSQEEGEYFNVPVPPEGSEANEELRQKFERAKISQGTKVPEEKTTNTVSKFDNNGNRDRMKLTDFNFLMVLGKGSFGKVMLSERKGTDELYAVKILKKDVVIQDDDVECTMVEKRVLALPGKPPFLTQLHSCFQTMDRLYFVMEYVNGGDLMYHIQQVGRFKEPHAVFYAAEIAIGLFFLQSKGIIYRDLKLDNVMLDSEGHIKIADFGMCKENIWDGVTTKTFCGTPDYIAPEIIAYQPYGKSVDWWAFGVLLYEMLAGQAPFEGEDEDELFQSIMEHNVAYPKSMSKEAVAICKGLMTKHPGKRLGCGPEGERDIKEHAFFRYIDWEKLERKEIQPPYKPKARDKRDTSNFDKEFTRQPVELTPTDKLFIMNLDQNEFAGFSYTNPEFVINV
For assay [7] the target is unchanged. To be noted: at 1 µM.
In assay [8] the target is T2, Serine/threonine-protein kinase D1 (Homo sapiens) (UniProt Q15139).
T2 sequence (whole entry): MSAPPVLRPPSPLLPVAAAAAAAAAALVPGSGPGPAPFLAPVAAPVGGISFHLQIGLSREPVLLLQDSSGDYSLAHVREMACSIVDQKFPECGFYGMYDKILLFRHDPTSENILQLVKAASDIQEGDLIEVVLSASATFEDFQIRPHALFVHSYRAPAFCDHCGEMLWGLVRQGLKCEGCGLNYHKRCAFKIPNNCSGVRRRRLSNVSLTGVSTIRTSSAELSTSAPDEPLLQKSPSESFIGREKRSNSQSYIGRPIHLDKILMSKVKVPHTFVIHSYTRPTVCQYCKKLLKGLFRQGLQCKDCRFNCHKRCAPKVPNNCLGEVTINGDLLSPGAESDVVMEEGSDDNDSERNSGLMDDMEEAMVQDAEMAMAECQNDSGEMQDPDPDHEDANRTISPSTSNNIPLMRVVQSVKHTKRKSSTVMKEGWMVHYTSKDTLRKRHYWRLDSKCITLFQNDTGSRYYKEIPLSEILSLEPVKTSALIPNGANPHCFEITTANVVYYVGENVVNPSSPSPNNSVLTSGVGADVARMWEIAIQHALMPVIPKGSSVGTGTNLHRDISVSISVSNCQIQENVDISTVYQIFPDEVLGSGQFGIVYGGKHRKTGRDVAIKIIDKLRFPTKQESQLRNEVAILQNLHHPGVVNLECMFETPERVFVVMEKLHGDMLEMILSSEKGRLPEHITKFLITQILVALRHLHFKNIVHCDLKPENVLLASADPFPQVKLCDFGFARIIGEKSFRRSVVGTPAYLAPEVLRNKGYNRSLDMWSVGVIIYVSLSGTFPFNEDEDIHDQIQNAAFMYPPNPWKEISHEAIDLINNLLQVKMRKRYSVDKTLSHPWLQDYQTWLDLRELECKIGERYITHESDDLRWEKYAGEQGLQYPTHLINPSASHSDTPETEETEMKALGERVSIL
Particulars: at 0.1 µM.

For assay [9], the target named is T2, Serine/threonine-protein kinase D1 (Homo sapiens). To be noted: at 1 µM.
Assay [10] concerns the target T3, Serine/threonine-protein kinase D2 (Homo sapiens) (UniProt Q9BZL6).
T3 sequence (whole entry): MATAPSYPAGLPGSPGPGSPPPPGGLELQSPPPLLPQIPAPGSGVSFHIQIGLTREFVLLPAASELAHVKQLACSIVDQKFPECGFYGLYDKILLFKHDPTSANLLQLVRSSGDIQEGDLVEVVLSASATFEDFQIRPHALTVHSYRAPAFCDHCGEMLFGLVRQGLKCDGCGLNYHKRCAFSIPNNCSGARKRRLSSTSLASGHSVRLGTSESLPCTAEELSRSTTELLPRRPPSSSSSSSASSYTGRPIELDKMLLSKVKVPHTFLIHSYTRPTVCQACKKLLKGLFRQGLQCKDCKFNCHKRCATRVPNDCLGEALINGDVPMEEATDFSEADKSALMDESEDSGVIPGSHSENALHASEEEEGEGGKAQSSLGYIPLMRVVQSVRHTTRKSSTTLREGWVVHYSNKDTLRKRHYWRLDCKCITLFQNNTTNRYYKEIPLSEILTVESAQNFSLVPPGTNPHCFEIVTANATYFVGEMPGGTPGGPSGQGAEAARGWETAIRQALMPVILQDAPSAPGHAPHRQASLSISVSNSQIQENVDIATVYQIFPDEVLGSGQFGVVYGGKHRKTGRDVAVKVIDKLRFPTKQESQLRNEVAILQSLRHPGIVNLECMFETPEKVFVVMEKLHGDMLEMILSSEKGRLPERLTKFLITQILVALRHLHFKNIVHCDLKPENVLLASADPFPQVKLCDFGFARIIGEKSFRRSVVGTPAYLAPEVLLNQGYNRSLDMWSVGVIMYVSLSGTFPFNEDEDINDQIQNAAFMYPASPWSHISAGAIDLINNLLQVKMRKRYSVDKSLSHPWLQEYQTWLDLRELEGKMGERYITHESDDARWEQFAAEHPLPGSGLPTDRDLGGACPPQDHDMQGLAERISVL
To be noted: at 0.1 µM.

Assay [11] has as its target T3, Serine/threonine-protein kinase D2 (Homo sapiens). To be noted: at 1 µM.
Assay [12] has as its target T4, Serine/threonine-protein kinase D3 (Homo sapiens) (UniProt O94806).
T4 sequence (whole entry): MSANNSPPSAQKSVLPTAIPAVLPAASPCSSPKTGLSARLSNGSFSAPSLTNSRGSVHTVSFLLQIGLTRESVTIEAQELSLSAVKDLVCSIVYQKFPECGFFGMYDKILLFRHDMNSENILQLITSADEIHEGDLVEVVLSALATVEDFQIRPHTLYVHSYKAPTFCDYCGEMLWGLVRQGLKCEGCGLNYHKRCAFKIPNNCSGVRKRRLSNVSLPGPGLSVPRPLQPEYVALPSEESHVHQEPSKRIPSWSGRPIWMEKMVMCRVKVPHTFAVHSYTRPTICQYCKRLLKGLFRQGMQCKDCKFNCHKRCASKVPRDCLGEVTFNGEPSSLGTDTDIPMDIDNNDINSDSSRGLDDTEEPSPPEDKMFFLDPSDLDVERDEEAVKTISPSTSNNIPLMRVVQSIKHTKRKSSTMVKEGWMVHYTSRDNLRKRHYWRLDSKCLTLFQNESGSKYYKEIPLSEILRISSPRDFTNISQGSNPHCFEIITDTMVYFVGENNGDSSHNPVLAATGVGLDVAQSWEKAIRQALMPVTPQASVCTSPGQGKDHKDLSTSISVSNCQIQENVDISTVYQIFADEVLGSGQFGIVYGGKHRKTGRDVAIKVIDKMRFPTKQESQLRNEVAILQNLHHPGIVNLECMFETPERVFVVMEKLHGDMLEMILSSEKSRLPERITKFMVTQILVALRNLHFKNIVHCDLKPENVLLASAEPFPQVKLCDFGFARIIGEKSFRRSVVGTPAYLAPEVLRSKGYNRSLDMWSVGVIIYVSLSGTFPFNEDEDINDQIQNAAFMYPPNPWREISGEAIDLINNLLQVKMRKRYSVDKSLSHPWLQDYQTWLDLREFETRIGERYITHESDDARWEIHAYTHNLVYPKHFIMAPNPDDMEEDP
To be noted: at 0.1 µM.

In assay [13] the target is T4, Serine/threonine-protein kinase D3 (Homo sapiens). Particulars: at 1 µM.
The target in assay [14] is T5, cGMP-dependent protein kinase 1 (Homo sapiens) (UniProt Q13976).
T5 sequence (whole entry): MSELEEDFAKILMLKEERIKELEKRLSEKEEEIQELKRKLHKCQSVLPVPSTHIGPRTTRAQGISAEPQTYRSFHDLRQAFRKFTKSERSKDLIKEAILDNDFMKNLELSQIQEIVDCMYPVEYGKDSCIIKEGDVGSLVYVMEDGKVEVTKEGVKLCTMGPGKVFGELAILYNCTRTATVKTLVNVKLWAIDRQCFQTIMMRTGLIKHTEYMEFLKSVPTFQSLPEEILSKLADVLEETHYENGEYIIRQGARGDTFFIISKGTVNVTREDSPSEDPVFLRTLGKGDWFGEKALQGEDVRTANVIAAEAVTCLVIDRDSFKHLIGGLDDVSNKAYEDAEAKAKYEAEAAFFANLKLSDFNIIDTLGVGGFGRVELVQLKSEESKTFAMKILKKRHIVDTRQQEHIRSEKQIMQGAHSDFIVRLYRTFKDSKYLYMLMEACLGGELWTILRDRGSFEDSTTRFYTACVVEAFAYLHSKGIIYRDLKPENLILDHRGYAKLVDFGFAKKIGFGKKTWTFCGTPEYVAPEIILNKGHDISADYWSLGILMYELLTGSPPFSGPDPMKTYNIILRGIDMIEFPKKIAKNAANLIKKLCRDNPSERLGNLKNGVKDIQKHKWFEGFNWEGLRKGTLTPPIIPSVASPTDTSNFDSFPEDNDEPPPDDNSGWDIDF
Particulars: at 0.1 µM.

The target of assay [15] is T5, cGMP-dependent protein kinase 1 (Homo sapiens). To be noted: at 1 µM.
Assay [16] deals with T6, cGMP-dependent protein kinase 2 (Homo sapiens) (UniProt Q13237).
T6 sequence (whole entry): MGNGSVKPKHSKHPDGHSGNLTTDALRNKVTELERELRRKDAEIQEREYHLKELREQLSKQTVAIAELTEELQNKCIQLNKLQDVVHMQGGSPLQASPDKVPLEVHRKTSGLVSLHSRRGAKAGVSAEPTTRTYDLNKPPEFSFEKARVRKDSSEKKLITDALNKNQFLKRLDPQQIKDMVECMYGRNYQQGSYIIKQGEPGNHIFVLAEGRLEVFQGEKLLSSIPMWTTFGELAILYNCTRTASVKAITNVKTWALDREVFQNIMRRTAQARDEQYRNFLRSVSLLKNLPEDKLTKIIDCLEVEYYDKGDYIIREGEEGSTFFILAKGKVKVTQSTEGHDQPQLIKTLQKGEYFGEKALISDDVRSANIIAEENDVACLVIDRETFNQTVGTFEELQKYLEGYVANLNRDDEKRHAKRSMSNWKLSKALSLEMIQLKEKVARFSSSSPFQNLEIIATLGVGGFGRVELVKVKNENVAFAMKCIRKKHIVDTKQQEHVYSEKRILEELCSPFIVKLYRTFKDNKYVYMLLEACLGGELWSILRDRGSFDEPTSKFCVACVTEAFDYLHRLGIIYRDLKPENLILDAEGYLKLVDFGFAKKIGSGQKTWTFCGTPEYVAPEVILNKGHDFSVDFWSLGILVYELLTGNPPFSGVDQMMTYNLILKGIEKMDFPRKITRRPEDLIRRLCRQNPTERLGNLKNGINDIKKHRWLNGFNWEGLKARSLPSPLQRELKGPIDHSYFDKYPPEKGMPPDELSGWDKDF
To be noted: at 0.1 µM.

In assay [17] the target is T6, cGMP-dependent protein kinase 2 (Homo sapiens). Particulars: at 1 µM.
The target in assay [18] is T7, cAMP-dependent protein kinase catalytic subunit PRKX (Homo sapiens) (UniProt P51817).
T7 sequence (whole entry): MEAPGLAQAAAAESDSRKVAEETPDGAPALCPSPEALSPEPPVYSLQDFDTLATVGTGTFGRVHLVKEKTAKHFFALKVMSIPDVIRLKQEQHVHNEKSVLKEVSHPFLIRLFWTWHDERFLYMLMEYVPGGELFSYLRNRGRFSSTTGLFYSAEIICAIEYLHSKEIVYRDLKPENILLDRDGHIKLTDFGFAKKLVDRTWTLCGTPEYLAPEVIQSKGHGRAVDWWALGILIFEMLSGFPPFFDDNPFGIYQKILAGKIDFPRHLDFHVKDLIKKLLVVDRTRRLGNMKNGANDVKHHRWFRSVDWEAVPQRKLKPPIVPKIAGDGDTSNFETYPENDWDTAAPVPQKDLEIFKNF
To be noted: at 0.1 µM.

The target in assay [19] is T7, cAMP-dependent protein kinase catalytic subunit PRKX (Homo sapiens). Particulars: at 1 µM.
The target in assay [20] is Rho-associated protein kinase 1 (Homo sapiens) (UniProt Q13464). Particulars: at 0.1 µM.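 Note: values are mean percent inhibition of ROCK1.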
Rho-associated protein kinase 1 (Homo sapiens), sequence (Q13464 2-1354 limits assumed): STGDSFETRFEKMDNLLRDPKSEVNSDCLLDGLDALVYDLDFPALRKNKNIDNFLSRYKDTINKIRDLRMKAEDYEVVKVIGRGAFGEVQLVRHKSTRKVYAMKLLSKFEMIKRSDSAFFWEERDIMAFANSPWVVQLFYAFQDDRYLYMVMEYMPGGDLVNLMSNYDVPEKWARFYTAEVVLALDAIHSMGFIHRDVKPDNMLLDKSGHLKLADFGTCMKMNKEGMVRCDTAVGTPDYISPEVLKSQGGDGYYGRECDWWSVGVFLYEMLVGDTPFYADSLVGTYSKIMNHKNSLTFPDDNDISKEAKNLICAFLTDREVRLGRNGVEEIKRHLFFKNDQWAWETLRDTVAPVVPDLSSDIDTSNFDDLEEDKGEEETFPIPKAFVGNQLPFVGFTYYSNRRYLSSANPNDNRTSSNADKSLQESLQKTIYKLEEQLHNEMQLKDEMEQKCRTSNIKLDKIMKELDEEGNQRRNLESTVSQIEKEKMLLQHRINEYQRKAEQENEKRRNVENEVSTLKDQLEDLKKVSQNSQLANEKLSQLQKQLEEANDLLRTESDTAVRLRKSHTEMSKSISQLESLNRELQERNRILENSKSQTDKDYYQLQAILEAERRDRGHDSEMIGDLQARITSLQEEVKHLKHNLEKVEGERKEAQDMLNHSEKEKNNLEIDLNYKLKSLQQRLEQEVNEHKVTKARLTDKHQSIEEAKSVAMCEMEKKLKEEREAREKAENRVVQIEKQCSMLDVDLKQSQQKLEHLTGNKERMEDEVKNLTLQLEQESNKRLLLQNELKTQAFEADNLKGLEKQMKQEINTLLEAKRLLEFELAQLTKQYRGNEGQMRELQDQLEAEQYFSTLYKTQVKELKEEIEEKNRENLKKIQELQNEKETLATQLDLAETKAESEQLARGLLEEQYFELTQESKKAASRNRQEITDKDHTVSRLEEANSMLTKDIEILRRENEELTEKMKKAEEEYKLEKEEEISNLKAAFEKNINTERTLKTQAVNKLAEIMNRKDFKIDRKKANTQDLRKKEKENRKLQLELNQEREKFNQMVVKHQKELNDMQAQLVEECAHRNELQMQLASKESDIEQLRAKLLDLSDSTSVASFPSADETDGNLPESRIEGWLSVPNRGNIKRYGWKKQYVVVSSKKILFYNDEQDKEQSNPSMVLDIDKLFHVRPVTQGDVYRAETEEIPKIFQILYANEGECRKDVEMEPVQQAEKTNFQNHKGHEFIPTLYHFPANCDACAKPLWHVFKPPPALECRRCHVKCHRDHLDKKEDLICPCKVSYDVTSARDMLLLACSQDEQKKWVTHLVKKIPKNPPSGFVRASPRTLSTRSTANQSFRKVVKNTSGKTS

The term inhibition denotes the relative decrease from the control value, in per cent. Regarding `COc1cc2ncn(-c3cc(OCCc4ccccc4)c(C(N)=O)s3)c2cc1OC`, the inhibition in assay [1] is 1.47%; in assay [2], 1.14%; in assay [3], 1.71%; in assay [4] it was 0.51%; in assay [5] it was -0.63%; in assay [6], 0.9%. The inhibition in assay [7] was determined as 1.22%; in assay [8], 2.65%; in assay [9], 5.06%; in assay [10] it was 3.79%; in assay [11] it was 4.84%; in assay [12], 3.76%. In addition, the inhibition in [13] stood at 4.36%; in assay [14], 2.33%; in [15] it was 4.13%; in [16], 1.3%; in [17] it was 2.13%; in assay [18], 0.24%. Moreover, the inhibition is -4.15% in assay [19] and 0.26% in [20].

Turning to `CN(C)CCOc1ccc(-c2cc(-c3ccc4c(c3)CCC4=NO)c(-c3ccncc3)o2)cc1`, the inhibition is 0.02% in assay [1]; -1.87% in assay [2]; -1.84% in [3]; -1.06% in assay [4]; -0.42% in assay [5]; -0.72% in assay [6]. Besides, the inhibition in assay [7] was 2.28%; in [8], -0.39%; in assay [9], 0.79%; in assay [10] it was 0.89%; in assay [11], 1.9%; in assay [12] it was -0.84%. The inhibition in assay [13] was 0.31%; in assay [14] it was -1.48%; in [15], 3.68%; in [16], -0.1%; in assay [17] it was 11.2%; in assay [18], -0.21%. Also, the inhibition in assay [19] is -1.72%; in [20], -1.57%.
